# Only some compounds are listed: those with a hit (about 2.1% of all), similar ones and a draw of the others.
# Gli-Sufu antag: Gli-Sufu pathway antagonism | AID 588413 | inhibition, % at 5 µM | Sufu-KO-LIGHT fibroblasts, Gli luciferase reporter luminescence | hit rate 0.74% among 340,000;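 active = inhibition above about 55%, limit read from the data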;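 also: 0% = DMSO-treated cells and 100% = wells with medium but no cells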
# NR2F2 inh: inhibitors of human COUP-TFII (NR2F2). AID 686940. hit rate 0.7% among 370,000. inhibition, % at 8.6 µM. P24468. HEK293T NGFI-A luciferase reporter, luminescence;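 active = inhibition above a per-plate cutoff, mean inhibition of test wells between control levels plus 3 SD, cut at about 38% in these data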;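 also: cells cotransfected with COUP-TFII expression vector driving the NGFI-A reporter; 0% = median of COUP-TF2 test wells and 100% = reporter-only cells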
# Target sequence (P24468 whole entry, looked up): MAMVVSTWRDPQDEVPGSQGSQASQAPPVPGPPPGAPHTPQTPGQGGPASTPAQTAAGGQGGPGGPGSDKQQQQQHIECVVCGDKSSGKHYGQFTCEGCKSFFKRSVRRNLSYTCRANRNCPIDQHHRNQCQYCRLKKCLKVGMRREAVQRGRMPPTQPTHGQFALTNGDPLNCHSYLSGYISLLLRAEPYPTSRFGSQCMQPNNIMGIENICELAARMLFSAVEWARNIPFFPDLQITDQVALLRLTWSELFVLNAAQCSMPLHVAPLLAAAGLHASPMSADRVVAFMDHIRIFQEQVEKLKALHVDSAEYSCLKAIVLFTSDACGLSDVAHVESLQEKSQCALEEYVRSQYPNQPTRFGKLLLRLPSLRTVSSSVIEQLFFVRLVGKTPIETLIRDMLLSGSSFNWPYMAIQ
# aDG glyco up: alpha-DG glycosylation activation; hit rate 0.22% among 360,000; activation, % at 10 µM; Pro5-aDG cells, alpha-DG glycosylation AlphaScreen (IIH6); 0% Pro5, 100% B10-LARGE cell signal;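 active = activation of at least 8% versus controls, or a plate z-score of at least 8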;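 also: Pro5 are CHO cells carrying HIG-tagged alpha-DG that lacks glycosylation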
# Env fusion inh: inhibitors of HIV Env-mediated cell fusion | HeLa-JRFL Env/CEM21 cell fusion, luciferase | inhibition, % at 12.3 µM | hit rate 1.1% among 360,000;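 active = mean replicate inhibition score of at least 50 and every replicate individually at or above 50; inconclusive = only one of the two criteria met; inactive = mean below 50 and not all replicates reaching 50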;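 also: 0% = plate neutral controls and 100% = maraviroc near 300 nM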
# GalR3 antag: antagonists of human GalR3; hit rate 0.44% among 360,000; AID 651719; inhibition, % at 3 µM; HEK293 GalR3-CNG cAMP membrane potential fluorescence; galR3 body fused to GalR1 C-terminus;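 active = inhibition above the screen-wide average plus 3 SD, cut at about 13% in these data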;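 also: forskolin and galanin both at EC90 stimulate the cells; cAMP rise reported by CNG channel membrane potential dye signal; 0% = forskolin plus galanin with DMSO and 100% = forskolin alone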
# Target sequence (O60755 1-299 limits assumed): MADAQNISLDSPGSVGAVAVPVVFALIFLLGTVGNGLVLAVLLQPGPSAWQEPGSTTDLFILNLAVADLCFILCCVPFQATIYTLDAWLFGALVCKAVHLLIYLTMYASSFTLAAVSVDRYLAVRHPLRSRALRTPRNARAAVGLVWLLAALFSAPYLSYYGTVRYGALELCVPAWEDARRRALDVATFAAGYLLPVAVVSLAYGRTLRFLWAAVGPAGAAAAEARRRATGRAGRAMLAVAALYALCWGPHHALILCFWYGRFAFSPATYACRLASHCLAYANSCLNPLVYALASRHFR
# Starred values were filed as active, the others as inactive; u = inconclusive; x = not tested or not shown; [ ] = dose if it differs, or a comment.
SMILES,Gli-Sufu antag,NR2F2 inh,aDG glyco up,Env fusion inh,GalR3 antag
Cc1ccc2c(c1)[C@H]1[C@H](CO2)[C@H](c2ccccc2)[C@]2(C)C(=O)N(Cc3ccc(Cl)cc3)CC(=O)N12,-3,0,0,65*,-8
Nc1ccn(C2OC(CO)C(O)C2F)c(=O)n1 (stereo not given),x,7,0,75*,-3
Cc1cccc(NC2=C/C(=N/S(=O)(=O)c3cccs3)c3ccccc3C2=O)c1,34,-1,1,76*,-3
CCCC#Cc1cnc2c(c1)C(=O)N([C@@H](C)CO)C[C@H](C)[C@H](CN(C)C(=O)Nc1ccccc1OC)O2,x,x,x,-19[16.7 µM],x
CO[C@H]1CN(C)C(=O)c2cc(NC(=O)C3CCOCC3)ccc2OC[C@H](C)N(C(C)=O)C[C@@H]1C,x,x,x,5[16.7 µM],x
O=C(O)CSc1cc(NS(=O)(=O)c2ccc(Cl)cc2)c2ccccc2c1O,6,5,3.8*,2,-7
O=C1[C@H]2[C@@H](c3ccc(F)cc3)N3C(=O)N(c4cccc(Br)c4)C(=O)[C@@]3(Cc3ccccc3)[C@H]2C(=O)N1C1CCCCC1,2,-1,1,107*,-8
CNC[C@H]1OCCCC[C@H](C)Oc2ccc(NS(=O)(=O)c3ccc(OC)cc3)cc2C(=O)N([C@@H](C)CO)C[C@H]1C,x,x,x,12[16.7 µM],x
C[C@@H]1CN([C@H](C)CO)C(=O)c2cc(NS(=O)(=O)c3ccc(F)cc3)ccc2O[C@@H](C)CCCCO[C@@H]1CN(C)Cc1ccncc1,x,x,x,6[16.7 µM],x
O=C1CC(N2CCN(c3ccc(O)cc3)CC2)C(=O)N1Cc1cccs1 (stereo not given),11,10,0,x,4
C/C(=N\NC(=O)c1nnn(-c2nonc2N)c1-c1ccccc1)c1ccccc1O,68*,-3,0,29,-3
Cc1ccc(Cl)cc1NC1=C/C(=N\S(=O)(=O)c2cccs2)c2ccccc2C1=O,11,-1,-1,112*,-6
C/C=C/c1cnc2c(c1)C(=O)N([C@H](C)CO)C[C@H](C)[C@H](CN(C)C(=O)Cc1ccccn1)O2,x,x,x,-22[16.7 µM],x
C[C@H]1CN([C@@H](C)CO)C(=O)c2cccc(NC(=O)Nc3ccc(F)cc3)c2O[C@@H]1CN(C)C(=O)Nc1ccc(F)cc1,x,x,x,-20[16.7 µM],x
[N-]=[N+]=NCc1ccccc1C[C@@]1(C(=O)N2CCCCC2)N=C(c2ccc(OCCCO)cc2)O[C@@H]1c1ccccc1,x,x,x,26[16.7 µM],x
CC1(Cc2ccc(C(F)(F)F)nc2)C(=O)Nc2cc(-c3ccccc3Cl)ccc21 (stereo not given),x,8,1,70*,-7
CN(C)CCCNC(=O)C[C@H]1CC[C@@H]2[C@@H](COc3ccc(NS(C)(=O)=O)cc3C(=O)N2C)O1,x,x,x,-1[16.7 µM],x
O=S(=O)(N1CCCCC1)N1CCN(CC(O)COc2ccc3cc(Br)ccc3c2)CC1 (stereo not given),18,16,5,63*,-2
C[C@@H]1CN([C@@H](C)CO)C(=O)c2cccc(NC(=O)C3CCCCC3)c2O[C@H]1CN(C)CC1CCCCC1,x,x,x,63*[16.7 µM],x
O=C(C[C@@H]1C[C@@H]2c3cc(NC(=O)c4cccnc4)ccc3O[C@@H]2[C@H](CO)O1)NCc1ccc(Oc2ccccc2)cc1,x,x,x,3[16.7 µM],x
C[C@@H]1CCCCO[C@@H](CN(C)Cc2ccccc2)[C@H](C)CN([C@H](C)CO)C(=O)c2cc(NC(=O)Nc3ccc4c(c3)OCO4)ccc2O1,x,x,x,-63[16.7 µM],x
C[C@H](CO)N1C[C@H](C)[C@H](CN(C)Cc2ccncc2)Oc2ccc(NC(=O)c3ccncc3)cc2C1=O,x,x,x,-23[16.7 µM],x
O=C(NC1CCC1)[C@H]1[C@H](CO)[C@H]2Cn3c(cccc3=O)[C@H]2N1CCc1ccccc1,x,x,x,2[16.7 µM],x
C[C@H](CO)N1C[C@H](C)[C@H](CN(C)S(=O)(=O)c2ccccc2)Oc2ccc(NC(=O)Nc3ccc4c(c3)OCO4)cc2CC1=O,x,x,x,75*[16.7 µM],x
CC1=C(C(=O)OCc2ccc3c(c2)OCO3)C(c2ccccc2)NC(=O)N1 (stereo not given),-14,30,0,107*,-1
SMILES,Gli-Sufu antag,NR2F2 inh,aDG glyco up,Env fusion inh,GalR3 antag
Cc1noc(C)c1S(=O)(=O)Nc1ccc2c(c1)C(=O)N([C@@H](C)CO)C[C@@H](C)[C@@H](CN(C)C(=O)NC(C)C)O2,x,x,x,-30[16.7 µM],x
C=CCn1c(SCC(=O)NCc2ccc3c(c2)OCO3)nc2scc(-c3ccccc3)c2c1=O,2,7,0,119*,3
O=C(O)C[C@H]1CC[C@H](NC(=O)Nc2cc(F)ccc2F)[C@H](CO)O1,x,x,x,13[16.7 µM],x
CN(c1nc2ccccc2[nH]c1=O)C1CCCCC1,57*,-4,2,-31,-7
CO[C@@H]1CN(C)C(=O)c2ccc(NC(=O)c3ccccc3F)cc2OC[C@@H](C)N(C)C[C@@H]1C,x,x,x,-6[16.7 µM],x
O=S(=O)(c1ccc2ccccc2c1)N1CCN(Cc2cccc(OCCO)c2)CC1,x,x,x,0[16.7 µM],x
CO[C@@H]1CN(C)C(=O)c2ccc(NC(=O)Nc3ccccc3F)cc2OC[C@@H](C)NC[C@@H]1C,x,x,x,10[16.7 µM],x
O=C(O)C[C@@H]1CC[C@@H](NC(=O)c2ccncc2)[C@H](CO)O1,x,x,x,63*[16.7 µM],x
O=C(C(Cc1ccccc1)N1C(=O)c2ccccc2C1=O)N1c2ccccc2CCc2ccccc21 (stereo not given),16,25,0,66*,-6
Cc1ccccc1OCC(=O)Nc1cccc(C(=O)O)c1,-116,11,0,76*,-6
Clc1ccc(SCNc2ccccc2Cl)cc1,4,39*,0,-2,-4
C[C@@H]1CN([C@H](C)CO)C(=O)c2cc(C#Cc3ccccn3)cnc2O[C@H]1CN(C)Cc1ccncc1,x,x,x,-25[16.7 µM],x
CCCCOCCCNC(=O)C[C@@H]1C[C@@]2(C(=O)OC)CCCCC=C2N(Cc2ccco2)C1=O,x,5,0,62*,-5
COc1ccc(NC(=O)Nc2ccc3c(c2)C(=O)N([C@@H](C)CO)C[C@H](C)[C@@H](CN(C)S(=O)(=O)c2c(C)noc2C)OCCCC[C@H](C)O3)cc1,x,x,x,68*[16.7 µM],x
CCN(c1ccccc1)S(=O)(=O)c1cc(C(=O)Nc2ccccc2Cl)ccc1F,-5,-2,1,-10,-6
COc1ccc(Cn2nnnc2CN(Cc2cc3cc(C)ccc3[nH]c2=O)C2CCCC2)cc1,-3,-24,0,x,-9
C[C@@H](C(=O)Nc1ccc2ccccc2c1)[C@@H]1C[C@@]1(C)[C@@H](NC(=O)c1ccccc1)c1ccccc1,2,8,0,23,-4
C/C=C/c1ccc2c(c1)O[C@@H](CN(C)C(=O)c1ccc(F)cc1)[C@H](C)CN([C@H](C)CO)S2(=O)=O,x,x,x,-15[16.7 µM],x
CCCNC(=O)N1[C@H](C#N)[C@H](c2ccc(-c3cccc(OC)c3)cc2)[C@@H]1CO,x,x,x,58*[16.7 µM],x
COc1cccc(-c2cn(CC[C@H]3CC[C@H](NS(=O)(=O)Cc4ccccc4)[C@H](CO)O3)nn2)c1,x,x,x,7[16.7 µM],x

# Compound activity from PubChem.
